Shown is part of a subset that was picked to be rich in hits.
Dicer processing – inhibitors of Dicer pre-microRNA processing, primary screen, biochemical, cat-ELCCA, chemiluminescence; z-score at 25 µM; cat-ELCCA pre-miR-21 Dicer processing; hits give high values; 6% of 47,000 active; Endoribonuclease Dicer (Homo sapiens), Q9UPY3; in the data active = z-score above about 3, passing the limit was not always enough;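 note: higher signal means more uncleaved substrate so more Dicer inhibition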
Target sequence (Q9UPY3 whole entry, looked up): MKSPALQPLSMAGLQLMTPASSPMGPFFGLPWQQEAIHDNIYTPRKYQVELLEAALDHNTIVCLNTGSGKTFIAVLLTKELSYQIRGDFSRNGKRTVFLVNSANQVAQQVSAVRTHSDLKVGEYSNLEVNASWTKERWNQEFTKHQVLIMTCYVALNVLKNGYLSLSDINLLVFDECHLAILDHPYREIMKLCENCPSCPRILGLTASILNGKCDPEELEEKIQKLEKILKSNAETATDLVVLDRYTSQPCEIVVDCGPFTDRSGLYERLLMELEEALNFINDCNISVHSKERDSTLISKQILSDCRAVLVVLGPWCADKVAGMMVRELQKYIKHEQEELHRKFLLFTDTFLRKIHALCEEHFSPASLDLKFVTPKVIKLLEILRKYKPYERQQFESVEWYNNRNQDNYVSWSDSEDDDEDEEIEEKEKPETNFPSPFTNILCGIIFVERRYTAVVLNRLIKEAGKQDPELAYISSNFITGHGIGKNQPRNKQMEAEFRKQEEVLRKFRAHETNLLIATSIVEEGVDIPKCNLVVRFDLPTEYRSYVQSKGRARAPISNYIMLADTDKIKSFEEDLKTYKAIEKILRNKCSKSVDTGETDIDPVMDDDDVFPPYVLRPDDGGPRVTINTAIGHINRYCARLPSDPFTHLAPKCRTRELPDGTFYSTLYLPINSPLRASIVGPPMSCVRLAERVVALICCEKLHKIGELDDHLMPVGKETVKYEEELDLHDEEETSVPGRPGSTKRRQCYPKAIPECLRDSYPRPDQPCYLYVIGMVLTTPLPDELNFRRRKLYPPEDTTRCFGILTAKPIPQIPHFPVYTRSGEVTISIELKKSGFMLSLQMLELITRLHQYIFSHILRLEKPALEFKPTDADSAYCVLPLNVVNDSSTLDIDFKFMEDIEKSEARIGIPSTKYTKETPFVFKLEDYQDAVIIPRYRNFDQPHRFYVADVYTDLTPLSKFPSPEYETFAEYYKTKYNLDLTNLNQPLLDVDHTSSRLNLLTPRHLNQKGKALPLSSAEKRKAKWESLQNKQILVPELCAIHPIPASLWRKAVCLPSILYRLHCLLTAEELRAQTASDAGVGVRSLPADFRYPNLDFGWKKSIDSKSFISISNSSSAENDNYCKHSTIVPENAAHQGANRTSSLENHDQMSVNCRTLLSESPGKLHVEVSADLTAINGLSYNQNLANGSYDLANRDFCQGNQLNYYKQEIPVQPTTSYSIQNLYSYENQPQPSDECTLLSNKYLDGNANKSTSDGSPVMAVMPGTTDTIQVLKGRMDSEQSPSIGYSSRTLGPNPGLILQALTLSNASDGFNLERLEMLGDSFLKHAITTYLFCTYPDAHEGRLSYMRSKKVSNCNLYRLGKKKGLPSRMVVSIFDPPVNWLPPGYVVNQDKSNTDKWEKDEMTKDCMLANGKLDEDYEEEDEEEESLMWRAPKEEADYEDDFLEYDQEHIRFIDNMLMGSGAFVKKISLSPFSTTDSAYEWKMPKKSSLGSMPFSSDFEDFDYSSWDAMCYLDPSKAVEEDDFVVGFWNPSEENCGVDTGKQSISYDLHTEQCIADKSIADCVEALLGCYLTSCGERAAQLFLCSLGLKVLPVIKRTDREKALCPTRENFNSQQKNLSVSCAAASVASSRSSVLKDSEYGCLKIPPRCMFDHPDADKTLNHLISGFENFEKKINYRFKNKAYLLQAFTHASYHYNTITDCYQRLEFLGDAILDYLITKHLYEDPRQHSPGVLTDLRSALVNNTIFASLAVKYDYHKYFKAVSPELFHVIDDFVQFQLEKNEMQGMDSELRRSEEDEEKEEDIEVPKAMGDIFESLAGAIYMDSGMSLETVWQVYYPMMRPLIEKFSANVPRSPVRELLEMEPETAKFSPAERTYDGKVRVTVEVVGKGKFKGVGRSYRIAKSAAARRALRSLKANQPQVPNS
Hits are given with their value; - = inactive.

SMILES | Dicer processing
C=CCOC(=O)Oc1ccc2c(=O)c(Oc3ccc(CC)cc3)coc2c1 | -
CCOCCOC(=O)C1=C(C)NC2=C(C(=O)CCC2)C1c1cccc(F)c1 (stereo unspecified) | -
COc1ccc2nc(N)sc2c1 | -
Cc1ccc(C2Nc3c(C)ccc(C(=O)O)c3C3C=CCC32)cc1 (stereo unspecified) | 3.3
O=C1CCC2C(=O)N(CC(=O)N3CCCC3)C(=O)C2C1 (stereo unspecified) | -
O=C1CC(Cc2ccc(Cl)cc2)C(=O)N1c1ccccn1 (stereo unspecified) | -
Cc1ccccc1CO/N=C\c1[nH]ncc1Br | -
CN(C)c1scc(-c2ccccc2)c1C#N | 15
COc1ccc(C2CC(=O)C3=C(C2)Nc2ccccc2NC3c2ccc(O)cc2)cc1 (stereo unspecified) | -
CCOC(=O)c1cnc(Nc2ccc(F)cc2)nc1C(F)(F)F | -
Cc1cc(Cl)ccc1OCC1NCCS1 (stereo unspecified) | -
O=C1NCCCC1C(=O)N1CCN(C(=O)c2ccco2)CC1 (stereo unspecified) | -
CCOC(=O)CNC(=O)c1ccc([N+](=O)[O-])o1 | -
FC(F)(F)c1ccc(NCn2nnc3cc(Cl)ccc32)cc1 | -
Cc1cccc2[nH]c(SCc3ccccc3F)nc12 | -
Cc1ccc(/C(C#N)=C2C=C/C(=N\O)C(Cl)=C\2Cl)cc1 | -
Clc1ccc(Cc2nc(-c3ccccc3)cs2)cc1 | -
Cc1ccc(S(=O)(=O)Nc2ccc(N(C)S(=O)(=O)c3ccc(C)cc3)cc2)cc1 | -
O=C(c1ccccc1)c1cc2cc(Cl)cc(Cl)c2o1 | -
Cc1ccc(C)c(C(Nc2ccccn2)c2ccc3cccnc3c2O)c1 (stereo unspecified) | -
COC(=O)Nc1ccc(S(=O)(=O)N2CCCc3ccccc32)cc1 | -
Cn1cc(Cl)c(/C=C(\C#N)C(=O)c2ccc(Cl)cc2)n1 | -
CCOC(=O)C(NC(=O)c1nn(-c2ccccc2)nc1C)C(=O)OCC | -
CC(C)(C)C(=O)CSc1n[nH]c(=O)n1-c1ccccc1C(F)(F)F | -
Cc1c(CNC(=O)c2cc3n(n2)C(C(F)(F)F)CC(c2ccc4c(c2)OCO4)N3)cnn1C (stereo unspecified) | -
SMILES | Dicer processing
CCn1ccnc1C(O)c1ccc(C)cc1 (stereo unspecified) | 3.06
COC(=O)c1c(NC(=O)c2cc(OC)cc(OC)c2)sc2c1CCC2 | -
COc1ccc2c(c1)CN(Cc1ccccc1)CO2 | -
CC1=CCC2C(=O)N(c3cc(C)on3)C(=O)C2C1 (stereo unspecified) | -
CC(C)(C)Nc1nc(Cl)nc(Oc2ccc(=O)n(-c3ccccc3)n2)n1 | -
NC(=O)c1c(NC(=O)c2ccccc2C(=O)O)sc2c1CCCC2 | -
CCOC(=O)c1noc(C)c1-c1csc(N/N=C/c2ccccc2)n1 | -
Cc1ccn2cc(-c3cccc(S(=O)(=O)N4CCCC(C)C4)c3)nc2c1 (stereo unspecified) | -
O=c1[nH]c2c(F)cccc2c(O)c1-c1ccccc1 | -
CCSCCOC(=O)C1=C(C)NC2=C(C(=O)CCC2)C1c1ccc(OC)c(OC)c1 (stereo unspecified) | 4.8
NC(=O)C1CCN(C(=O)CN2C(=O)c3cccc4cccc2c34)CC1 | -
CS/C(=N\S(=O)(=O)c1cc(C(F)(F)F)cc(C(F)(F)F)c1)N1CCOCC1 | -
O=C(CSc1nc2ccccc2nc1N1CCCC1)NC1CCCC1 | -
Cc1cc(C)n2nc(C(=O)N3CCOCC3)nc2n1 | 4.4
COc1ccc(Cc2nnc(Nc3ccc(Cl)cc3Cl)o2)cc1OC | 3.9
O=C1C2C3c4ccccc4C(c4ccccc43)C2C(=O)N1c1ccccc1 (stereo unspecified) | -
CC(C)c1ccc(S(=O)(=O)N(C(=O)c2ccncc2)c2ccc3oc(=O)sc3c2)cc1 | -
CNc1ccccc1C(=O)NNC(=O)c1cccnc1Oc1ccccc1 | -
O=C(c1cc2ccccc2s1)N1CCOCC1 | 3.2
COc1ccc(S(=O)(=O)Nc2ccc3oc4c(c3c2)CCCC4)cc1 | -
Cc1ccc(S(=O)(=O)N(CCO)CCO)cc1 | -
Cc1cc(C)nc(-n2ncc3c2CCCC3=O)n1 | -
Cc1cc(C)nc(Nc2nc3ccccc3o2)n1 | 4.6
C=C1SC(Nc2c(C)cccc2C)=NC1(C)C | -
Brc1cccc(CSc2nc3ncccc3[nH]2)c1 | -
SMILES | Dicer processing
CCOC(=O)c1cc(C)nc(Sc2ccc(Cl)cc2)n1 | -
CC(C)(C)Nc1nc(C(N)=O)nc(N2CCOCC2)n1 | 5.1
CNC(=S)NNC(=O)c1sc2nnc(-c3ccccc3)c(-c3ccccc3)c2c1N | -
CS(=O)(=O)CS(=O)(=O)Oc1ccc(Br)cc1 | -
COc1ccc(C2C3COC(C)(C)CC3=NN2C(C)=O)cc1 (stereo unspecified) | -
CNC(=S)NNC(=O)CN1C(=O)CSc2ccc(C(F)(F)F)cc21 | -
Cc1ccc(S(=O)(=O)Oc2c(-c3ccccc3)c(=O)n(C)c3ccccc23)cc1 | -
CSc1sc(C(=O)Nc2ccccc2Cl)cc1-c1nc(-c2ccc(Cl)cc2)cs1 | -
CCCCCCn1c(C2CC(=O)N(c3ccccc3)C2)nc2ccccc21 (stereo unspecified) | -
Cc1csc2c(=O)n(CCN3CCSCC3)c(=O)[nH]c12 | 5.9
CCCN1C(=O)C2(/C(=C(/O)c3ccc(C)cc3)C(=O)C(=O)N2CCCOC)c2ccccc21 (stereo unspecified) | -
Cc1ccc(C2c3c(oc4ccccc4c3=O)C(=O)N2c2ccc(C)cn2)cc1 (stereo unspecified) | 4.15
COc1ccccc1C1Oc2ccccc2C2CC(c3cccnc3)=NN21 (stereo unspecified) | -
CCOC(=O)c1c(NC(=O)c2ccco2)sc2c1CCC2 | -
Cc1cc(C(C)(C)c2ccc(OCC(=O)O)c(C)c2)ccc1OCC(=O)O | -
Nc1ccc(N(c2ccccc2)c2ccc(N)cc2)cc1 | -
S=C(NCc1cccs1)NNc1c(Cl)cncc1Cl | -
CCOC(=O)Cc1csc(N2C(=O)c3ccccc3C2=O)n1 | -
COC(=O)Cc1cc(=O)n(-c2nc3ccccc3[nH]2)[nH]1 | 4.62
Cn1c(=O)c2c(nc(NC3CCCCC3)n2CC(O)COc2ccccc2)n(C)c1=O (stereo unspecified) | -
COC(=O)c1cc2nc(-c3cccs3)cc(C(F)(F)F)n2n1 | -
Cc1nnc2c(N3CCN(Cc4ccccc4)CC3)nc3ccccc3n12 | -
COc1ccc(S(=O)(=O)Nc2cc(Cl)c3oc(=O)sc3c2)cc1OC | 4.3
COc1ccc2nc(C)cc(-n3nc(C)cc3C)c2c1 | -
CC(=O)Nc1nnc(CCS(=O)(=O)c2ccc3ccccc3c2)s1 | -
SMILES | Dicer processing
CCOC(=O)c1c(NC(=O)COc2ccccc2Cl)sc2c1CCC2 | -
O=C(Nc1ccc(Br)cc1)c1csc2c1CCCC2 | -
CC(C)c1ccc(NCN2C(=O)CCC2=O)cc1 | 3.7
CC1=CC(C)(C)Nc2ccc(OC(=O)COc3ccccc3)cc21 | -
O=c1[nH]c2ccc(S(=O)(=O)NC3CCCCC3)cc2[nH]1 | 4.68
O=S(=O)(Oc1cc(Cl)cc(Cl)c1)c1cc(S(=O)(=O)Oc2cc(Cl)cc(Cl)c2)c(Cl)s1 | -
CC1=NN(c2ccccc2)C(C2=C(C)CCCC2(C)C)C1 (stereo unspecified) | 3.2
O=c1c(Cl)c(N2CCCCC2)cnn1-c1ccccc1 | -
Cc1ccc([N+](=O)[O-])c(NC(=O)c2nn(-c3ccccc3)nc2C)c1C | -
NC(=O)Cn1c(SC2CCCCC2)nc2ccccc21 | -

Compound activity from PubChem.
